# PubChem BioAssay (NCI)
# This is part of a sample that, as a whole, favours compounds with a hit. Of some 83,000 tested, about 20% had one in any assay.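 Cells were grown in 96-well plates and exposed to the test compound at a single concentration for 48 hours; results are reported as percent growth, with values below 10 considered active.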 Calls of active or inactive are those of the source.
# Test system: CCRF-CEM leukemia
# Assay: NCI-60 one-dose screen, 48 h (100 = growth as untreated, 0 = no growth, -100 = all killed)
# Settings: 10 µM
row,SMILES,growth
1,Clc1nc(Cl)c2c(ncn2C/C=C\Cn2cnc3c(Cl)nc(Cl)nc32)n1,-81% (active)
2,O=C(O)CCCCSc1ncnc2nc[nH]c12,101% (inactive)
3,CN(C)CCS(=O)(=O)CCN(C)C,102% (inactive)
4,Clc1ccc(Nc2ccnc(NCCCNc3ccnc4cc(Cl)ccc34)n2)cc1,-19.9% (active)

# Test system: MOLT-4 leukemia
# Assay: as above
# Settings: 10 µM
row,SMILES,growth
1,CN(C)CCN=c1nc2c(c(N)n1-c1ccccc1)c(=S)n(-c1ccccc1)c(=S)n2-c1ccccc1,3.92% (active)
2,CC1(O)CCC2CC3OC3(C)CCC3OC3(C)CCC1C2(C)C (configuration not stated),104% (inactive)
3,C(CCCC1=NCCO1)CCCC1=NCCO1,105% (inactive)
4,COc1ccc(Nc2cc(C)nc(NCCCNc3ccnc4cc(Cl)ccc34)n2)cc1,-35.1% (active)
5,N#Cc1cc(-c2cc3ccccc3o2)oc1N,-12.4% (active)
6,CC1(C)N=C(N)N=C(N)N1c1ccc(CCc2ccccc2)c(Cl)c1,20.2% (inactive)
7,Cc1cc(C)c(NC(=O)c2sc3nc4c(cc3c2N)C(=O)CCC4)c(C)c1,43% (inactive)
8,O=C1Nc2ccccc2C1=NC1CCCCC1,111% (inactive)
9,COc1ccc(Nc2ccnc(NCCNc3ccnc4cc(Cl)ccc34)n2)cc1,18% (inactive)
10,Nc1nc(N)c(NC(=O)CNc2ccc(C(=O)O)cc2)c(N)n1,107% (inactive)
11,CCN(CC)CCNC(=O)c1ccc(NC(C)=O)cc1,107% (inactive)
12,c1ccc(CP(Cc2ccccc2)c2ccccc2)cc1,92.5% (inactive)
13,COc1ccc2c(c1)[n+]([O-])c(C#N)c(NC(=O)c1ccco1)[n+]2[O-],93.3% (inactive)
14,NC(=S)N=Nc1c(O)c2ccccc2c2ccccc12,100% (inactive)
15,CCCCOc1ccc(NC(=O)Nc2nnc(C)s2)cc1,90.4% (inactive)
16,CCOC(=O)C(CSC(c1ccccc1)(c1ccccc1)c1ccccc1)NC(=O)C(CSC(c1ccccc1)(c1ccccc1)c1ccccc1)NC(c1ccccc1)(c1ccccc1)c1ccccc1 (configuration not stated),110% (inactive)
17,N#Cc1ncc(-c2cc(F)c(F)c(F)c2)c(NC2CCCCCC2)n1,78.1% (inactive)
18,O=C1/C(=C\c2ccccc2)CN(C(=O)c2ccccc2F)C/C1=C\c1ccccc1,-4.02% (active)
19,COc1ccc(/C=C/C(C)=N/OCC(=O)O)cc1,86.8% (inactive)

row,SMILES,growth
1,COc1ccc2c(c1)nc(N)c1c3cccnc3cn21,30.9% (inactive)
2,COc1ccc(-c2nn(-c3cccc(NC(=O)Nc4ccc(Cl)c(C(F)(F)F)c4)c3)cc2-c2ccncc2)cc1Cl,-6.09% (active)
3,CS(=O)(=O)Nc1ccc(Nc2c3ccccc3nc3cc([N+](=O)[O-])ccc23)cc1,4.17% (active)
4,Cc1ccc(C)c(C(O)(c2cc(C)ccc2C)C2(O)CCCCC2)c1,71.5% (inactive)
5,Cc1cs/c(=N\NC(=O)c2cc(-c3cc4ccccc4o3)nn2-c2ccccc2)n1-c1ccccc1,75% (inactive)
6,CN(C)c1ccc(N=C2C=CC(=O)c3ccccc32)cc1,77.6% (inactive)
7,Cc1ccc(NC(=O)NC2CCCCC2)cc1,102% (inactive)
8,COc1ccc(/C=C2/CN(C(=O)c3ccc(C)cc3)C/C(=C\c3ccc(OC)cc3)C2=O)cc1,69.3% (inactive)
9,Cc1ccc(Nc2cc(C)nc(NCCCNc3ccnc4cc(Cl)ccc34)n2)cc1,-47.6% (active)
10,O=C1/C(=C\c2ccc(F)cc2)CN(C(=O)c2ccccc2F)C/C1=C\c1ccc(F)cc1,-1.83% (active)
11,c1ccc([I+]c2ccccc2)cc1,62.9% (inactive)
12,Cc1[nH]nc2c1C(c1cnn(C)c1)C(C#N)=C(N)O2 (configuration not stated),98.6% (inactive)
13,CCOC(=O)N1C/C(=C/c2ccc(OC)cc2)C(=O)/C(=C/c2ccc(OC)cc2)C1,27.3% (inactive)
14,COc1ccc(Nc2ncnc3c2c(SC)nn3-c2ccccc2)cc1,88.1% (inactive)
15,CSC1=NCCCC1,108% (inactive)
16,Clc1nc(Cl)c2c(ncn2C/C=C\Cn2cnc3c(Cl)nc(Cl)nc32)n1,-59.4% (active)
17,O=C(O)CCCCSc1ncnc2nc[nH]c12,101% (inactive)
18,CN(C)CCS(=O)(=O)CCN(C)C,104% (inactive)
19,Clc1ccc(Nc2ccnc(NCCCNc3ccnc4cc(Cl)ccc34)n2)cc1,-31.5% (active)
